NS1 inh – inhibitors of influenza NS1 protein function; Potency, µM (top dose mostly 46.1 µM), for inactives: top-dose activity, positive = more growth; 270,000 tested, 0.4% active; AID 2326; calls by dose curve; further: potency means the concentration at half of the fitted maximal effect; actives are rising curves; nearly all actives have a fitted effect of over 50% in size
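Growth recovery, yeast-based: influenza A NS1 expressed in S. cerevisiae causes slow growth, and suppressors are detected by OD600. The parent strain without NS1 is used as positive control.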
Giardia FBPA inh-1 – blocks Giardia fructose-bisphosphate aldolase activity. A8B2U2. purified Giardia FBPA. Potency, µM (titrated, usually from 59.6 µM), inactives show at the top dose activity, negative = inhibition, most hits filed as inhibitors. 290,000 tested, 0.71% active. AID 2451; further: potency means the concentration at half of the fitted maximal effect; on the % scale 0 is the no-effect control and ±100 the full control effect; nearly all actives have a fitted effect of over 55% in size
Target sequence (A8B2U2 whole entry, looked up): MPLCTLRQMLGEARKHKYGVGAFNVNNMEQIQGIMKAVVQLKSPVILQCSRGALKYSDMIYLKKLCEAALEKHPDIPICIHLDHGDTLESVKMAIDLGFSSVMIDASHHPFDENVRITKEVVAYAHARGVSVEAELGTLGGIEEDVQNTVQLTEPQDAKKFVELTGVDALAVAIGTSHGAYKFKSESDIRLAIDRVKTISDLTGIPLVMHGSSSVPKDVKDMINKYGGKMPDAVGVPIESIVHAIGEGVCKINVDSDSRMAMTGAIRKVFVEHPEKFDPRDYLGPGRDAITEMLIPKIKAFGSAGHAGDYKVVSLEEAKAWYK
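Giardia FBPA (40 nM reagent) was preincubated 10 min at RT with compound (up to 57.5 uM final), then substrate plus GAPDH/TPI/NAD/arsenate coupling system with diaphorase/resazurin was added; resorufin fluorescence (525/598 nm) was read after 20 min.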
CHX counter – counter-screen for Shiga toxin inhibitors: cycloheximide protein synthesis inhibition. cell reporter, cycloheximide protein synthesis inhibition counterscreen. max response, %. 300,000 tested, 12% active. AID 2314; in the data active means max response mostly above about 13%, no sharp cut-off; inactive means mostly below about 14%; further: read at 38.3 µM for the half of the compounds with a filed dose; 0% is about no effect
Shiga toxin inh – blocks Shiga toxin action in Vero cells; Vero cells, Shiga toxin protein synthesis inhibition reporter; inhibition, % at 38.7 µM; 290,000 tested, 9.2% active; in the data active means inhibition mostly above about 28%, no sharp cut-off; inactive means mostly below about 43%; further: 0% is about no effect
Pf growth 96h – P. falciparum growth inhibition at 96 hours. P. falciparum luciferase reporter growth, 96 h. Potency, µM (titrated, usually from 28.7 µM), without a hit: top-dose activity change, negative = inhibition, usual class: inhibitors. 320,000 tested, 6.9% active. AID 504834; further: potency means the concentration at half of the fitted maximal effect; on the % scale 0 is the no-effect control and ±100 the full control effect
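Plates of compound plus infected erythrocytes (2% hematocrit, 0.05% parasitemia final) incubate 96 hours, 37 C, 5% CO2. Detection reagent added; reduced luminescence from the parasites' luciferase reporter flags inhibition.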
Pf growth 48h – inhibits P. falciparum growth in the first generation, 48 h; P. falciparum luciferase growth in erythrocytes, 48 h; Potency, µM (highest dose often 28.7 µM), for the others: top-dose activity change, negative = inhibition, most hits filed as inhibitors; 310,000 tested, 5.9% active; AID 504832; further: potency means the concentration at half of the fitted maximal effect; on the % scale 0 is the no-effect control and ±100 the full control effect
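Parasite viability was followed by luminescence of a genomically integrated firefly luciferase. Cultures held 0.1% parasitemia at 2% hematocrit (final), incubated under 5% CO2 at 37 C.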
Giardia growth – Giardia lamblia growth inhibition | shares compounds with Giardia FBPA inh-1 | Giardia lamblia trophozoite growth inhibition | Potency, µM (doses to about 57.5 µM), for inactives: at the highest dose activity change, negative = inhibition, most hits filed as inhibitors | 1,500 tested, 5% active | AID 2785;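 further: potency means the concentration at half of the fitted maximal effect; trophozoites exposed to compound for 48 h at 37 °C; on the % scale 0 is the no-effect control and ±100 the full control effect; nearly all actives have a fitted effect of over 70% in size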
Mammalian tox – counter-screen for Giardia aldolase inhibitors: mammalian cell toxicity. Potency, µM (titrated, usually from 57.5 µM), inactives show at the top dose viability change, negative = toxicity, most hits filed as inhibitors. mammalian cell viability counter-screen, qHTS. AID 2786. 1,500 tested, 4% active. shares compounds with Giardia FBPA inh-1;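 further: Chinese hamster ovary cells used as mammalian cytotoxicity surrogate; viability measured as cellular ATP by luminescence; potency means the concentration at half of the fitted maximal effect; compound exposure lasted 48 h before reading; on the % scale 0 is the no-effect control and ±100 the full control effect; nearly all actives have a fitted effect of over 60% in size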
Giardia FBPA inh-2 – confirmation of Giardia fructose-bisphosphate aldolase inhibitors; shares compounds with Giardia FBPA inh-1; purified Giardia aldolase enzyme activity, qHTS; Potency, µM (doses to about 57.5 µM), for inactives: at the highest dose activity change, negative = inhibition, hits mostly inhibitors; 1,500 tested, 5% active; further: potency means the concentration at half of the fitted maximal effect; on the % scale 0 is the no-effect control and ±100 the full control effect; nearly all actives have a fitted effect of over 45% in size
Rabbit FBPA inh – blocks rabbit muscle aldolase in Giardia aldolase selectivity test; Rabbit muscle FBPA enzyme inhibition, selectivity counter-screen; shares compounds with Giardia FBPA inh-1; AID 2794; 1,500 tested, 4% active; Potency, µM (top dose mostly 57.5 µM), for the others: at the highest dose activity, negative = inhibition, most hits filed as inhibitors; further: potency means the concentration at half of the fitted maximal effect; on the % scale 0 is the no-effect control and ±100 the full control effect; nearly all actives have a fitted effect of over 60% in size
Target sequence (P00883 whole entry, looked up): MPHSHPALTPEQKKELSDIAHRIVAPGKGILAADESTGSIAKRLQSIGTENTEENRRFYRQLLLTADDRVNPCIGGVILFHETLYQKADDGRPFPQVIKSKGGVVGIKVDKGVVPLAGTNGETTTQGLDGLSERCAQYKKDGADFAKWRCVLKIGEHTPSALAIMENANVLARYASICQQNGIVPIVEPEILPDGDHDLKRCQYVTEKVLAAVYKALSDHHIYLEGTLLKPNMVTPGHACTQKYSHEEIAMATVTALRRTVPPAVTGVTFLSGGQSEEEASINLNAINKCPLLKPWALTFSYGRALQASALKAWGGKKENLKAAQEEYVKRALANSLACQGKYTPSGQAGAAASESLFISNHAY
GAPDH counter – counter-screen for Giardia aldolase inhibitors: GAPDH coupling enzyme. Potency, µM (top dose mostly 57.5 µM), without a hit: at the highest dose activity change, negative = inhibition, usual class: inhibitors. AID 2795. 1,500 tested, 6% active. shares compounds with Giardia FBPA inh-1. GAPDH coupling enzyme counterscreen, biochemical, qHTS; further: potency means the concentration at half of the fitted maximal effect; on the % scale 0 is the no-effect control and ±100 the full control effect; nearly all actives have a fitted effect of over 55% in size
The depositor's hits bear a star; ? = inconclusive; . = no result given; [ ] = another dose, or the depositor's remark. An excerpt weighted towards active compounds, which were near 21% of everything screened. Unless noted, the call rests on the fitted dose curve; in most records, active means well fitted curve in the direction sought with a large enough effect; inconclusive means small, poorly fitted or top-dose-only effect, or another doubt; inactive means no such curve, though single readings can be large; an effect the other way counts as inactive or inconclusive.

SMILES	NS1 inh	Giardia FBPA inh-1	CHX counter	Shiga toxin inh	Pf growth 96h	Pf growth 48h	Giardia growth	Mammalian tox	Giardia FBPA inh-2	Rabbit FBPA inh	GAPDH counter
Cc1cc(=O)n2cccc(O)c2n1	3.8%	19.9µM*	-2.0	13.6	33.3%	?	125.9%	-1.6%	-28.4%	?	?
CCNc1ncc2nc(-c3cn(C)c4ccccc34)c(=O)n(C[C@H]3CCCO3)c2n1	.	-0.3%	.	.	.	.	.	.	.	.	.
O=C1CCC[C@@H](C(C(=O)OCc2ccccc2)C(=O)OCc2ccccc2)C1	.	-3.1%[12.9 µM]	.	.	.	.	.	.	.	.	.
CCSC1=N/C(=C\c2ccc(-c3ccccc3[N+](=O)[O-])o2)C(=O)S1	-1.7%	?	14.2	26.1	-17.1%	-7.5%	6.2%[38.3 µM]	-19.4%	-20.3%	-5.0%	-18.2%
O=c1oc2ccccc2c(O)c1Cc1cc(Cl)c2cccnc2c1O	8.9%	9.98µM*	-2.1	-3.2	-27.9%	?	?	5.7%	-6.1%	-18.0%	-13.2%
CC(=O)c1cccc(NC(=O)Nc2cccs2)c1	9.4%	-15.7%	-0.9	-1.5	27.2%	-12.4%	.	.	.	.	.
COc1c(O)ccc(/C=C(\C#N)c2nc3ccccc3[nH]2)c1[N+](=O)[O-]	7.0%	?	40.5*	63.9*	4.15µM*	7.6%	?	-13.9%	-24.4%	-15.1%	-15.7%
COc1ccc(OCCN(C)CC(=O)Nc2c(C)cccc2C)cc1	0.0%	14.1µM*	-3.4	-14.6	3.4%	-12.4%[0.00184 µM]	-9.6%[10.4 µM]	11.2%	6.0%	1.2%	11.0%
CCn1cc(C(=O)NCCCOC)c(=O)c2cc(S(=O)(=O)N3CCC(C)CC3)ccc21	5.1%	0.2%	-5.7	-3.2	-28.0%	-11.7%	.	.	.	.	.
Cc1cnc(C(=O)Nc2nccs2)cn1	?	19.9µM*	63.6*	108.2*	90.0%	62.1%	-9.0%	17.8%	2.6%	1.8%	10.7%
Cc1cc(C)n(-c2ccc(C(=O)OCC(=O)Nc3cc(S(C)(=O)=O)ccc3Cl)cc2)n1	.	.	.	.	-0.7%	18.5%	.	.	.	.	.
CN(CCOc1ccccc1)CC(=O)Nc1ccc(Cl)c(S(=O)(=O)N(C)C)c1	.	15.8µM*	2.5	-3.3	9.28µM*	-18.8%	-16.2%[10.4 µM]	-1.8%	-4.9%	-1.1%	8.9%
Cc1ccc(NC(=O)CNCc2ccccc2Cl)cc1S(=O)(=O)N(C)C	1.0%	22.4µM*	40.0*	57.7*	?	.	?	-5.6%	5.6%	1.6%	2.0%
CCN1C(=O)C2C(c3ccc(O)c(OC)c3)NC(C)(C(=O)OC)C2C1=O (stereo unspecified)	-1.1%	0.3%	-4.7	-8.2	56.5%	21.2%	.	.	.	.	.
O=S(=O)(NC1C2CC3CC(C2)CC1C3)c1ccc(F)cc1 (stereo unspecified)	.	.	.	.	?	-12.7%	.	.	.	.	.
CC(CN1CCCC1)OC(=O)c1ccc(Cl)cc1Cl (stereo unspecified)	-16.9%	15.8µM*	6.1	-2.2	-22.5%	0.0%	18.1%	-10.3%	0.3%	-1.0%	-18.8%
COc1ccc2[nH]cc(CCNC(=O)C3CCCCC3)c2c1	?	-0.3%	-0.8	6.8	?	2.1%	.	.	.	.	.
O=C(Nc1nccs1)c1cn2ccccc2n1	-5.3%	14.1µM*	10.5	-19.2	62.6%	-19.0%	?	20µM*	-7.2%	-2.7%	1.1%
C=CCNC(=O)NC(=O)CSc1nnc(C(F)(F)F)n1C	.	4.5%	5.0	22.4	70.2%	-9.8%	.	.	.	.	.
O=C(NC(=S)N1CCN(C/C=C/c2ccccc2)CC1)c1cccnc1	2.2%	11.2µM*	-1.7	23.9	3.29µM*	9.28µM*	10.9%	9.7%	-3.1%	6.9%	-1.5%
COc1ccc2cc1Oc1ccc(cc1)CC1c3cc(c(OC)cc3CCN1C)Oc1c(OC)c(OC)c(OC)c3c1C(C2)N(C)CC3 (stereo unspecified)	.	?	-2.7	-11.0	.	.	.	.	.	.	.
c1ccc(Oc2ccc(-c3ccnc4ncnn34)cc2)cc1	-31.4%	1.4%	8.1	38.0	-3.0%	16.9%	.	.	.	.	.
Cc1oc(C)c2c(=O)ccc3c(c12)OC(N)=C(C#N)C3c1ccccc1Cl (stereo unspecified)	9.3%	11.2µM*	7.6	-6.1	63.1%	?	12.9%	-16.4%	-4.5%	-2.6%	0.6%
COc1ccccc1C(=O)OC(C)CN1CCN(C)CC1 (stereo unspecified)	5.0%	31.6µM*	-1.2	-10.5	?	?	-5.4%[10.4 µM]	3.0%	6.1%	2.4%	-11.9%
Cc1ccccc1C(=O)Nc1nnc(-c2cccnc2)o1	.	15.8µM*	-1.6	-5.4	54.5%	-6.5%	?	6.5%	6.7%	0.2%	7.2%
SMILES	NS1 inh	Giardia FBPA inh-1	CHX counter	Shiga toxin inh	Pf growth 96h	Pf growth 48h	Giardia growth	Mammalian tox	Giardia FBPA inh-2	Rabbit FBPA inh	GAPDH counter
CCOc1ccc(/C=N/NS(=O)(=O)c2ccc(C)cc2)cc1OC	9.6%	?	-1.5	-3.0	-15.4%	-16.8%	.	.	.	.	.
COc1ccc(-c2ccnc3cc(C(=O)O)nn23)cc1	8.1%	17.7µM*	-1.3	-19.4	1.9%	11.7%	47.1%	23.1%	4.4%	-0.4%	7.2%
N#Cc1cccnc1Nc1ccc(Cl)cc1	-3.7%	-2.2%	10.3	7.8	49.1%	12.9%	.	.	.	.	.
COc1cccc(C(=O)N2CCN(Cc3ccccn3)CC2)c1	1.7%	25.1µM*	5.9	-3.7	1.5%	.	65.8%	11.4%	2.8%	-2.8%	-26.4%
O=C(N/N=C/c1ccc(O)c(O)c1O)/C(=C/c1ccc([N+](=O)[O-])cc1)NC(=O)c1ccccc1	-2.7%	6.29µM*	-5.8	-6.8	9.28µM*	.	?	-11.9%	?	?	?
CCOC(=O)CNC(=O)N1CCc2ccc(NC(=O)c3ccccc3OC)cc2C1	-6.1%	5.7%	-2.3	-6.0	8.1%	?	.	.	.	.	.
NC(=S)c1cn(C2OC(CO)C(O)C2O)c2ncnc(N)c12 (stereo unspecified)	0.8%	14.1µM*	-2.2	-5.4	4.15µM*	1.31µM*	-1.8%	?	11.9%	16.2%	-2.8%
OCCC1CN(Cc2ccc3ncccc3c2)CCN1Cc1ccccc1 (stereo unspecified)	-5.3%	-2.9%	1.3	-2.1	?	-4.5%	.	.	.	.	.

Screening data as filed in PubChem BioAssay.
